Data reported in PubChem BioAssay (NCI).
Compounds without any hit were thinned out: in the full panel of roughly 83,000, 20% have a hit.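 Values shown are percent growth following 48 h exposure of cells in 96-well plates to a single concentration of compound; below 10 was considered active.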 The source made the active and inactive calls.

Assays:
Assay in all cases: NCI-60 one-dose screen, 48 h (100 = growth as untreated, 0 = no growth, -100 = all killed)
Conditions in all cases: 10 µM unless noted
HCT-15 colon = test system: HCT-15 colon
HT29 colon = test system: HT29 colon
SNB-75 CNS = test system: SNB-75 CNS
SNB-19 CNS = test system: SNB-19 CNS
U251 CNS = test system: U251 CNS
PC-3 prostate = test system: PC-3 prostate
SK-MEL-5 melanoma = test system: SK-MEL-5 melanoma
UACC-62 melanoma = test system: UACC-62 melanoma
LOX IMVI melanoma = test system: LOX IMVI melanoma
SK-MEL-28 melanoma = test system: SK-MEL-28 melanoma

Measured: growth

COC(=O)c1cc(-c2ccc(S(C)(=O)=O)cc2)[nH]c1N/N=C/c1c(Cl)cccc1Cl
inactive: HCT-15 colon 26.2% | HT29 colon 14.5% | SNB-75 CNS 10.1% | SNB-19 CNS 22.8% | U251 CNS 26.8% | PC-3 prostate 15.6% | SK-MEL-5 melanoma 25.7% | UACC-62 melanoma 58% | LOX IMVI melanoma 43.6% | SK-MEL-28 melanoma 28.2%

COc1cc(/C=C/C(=O)c2cccc(Nc3nc(Nc4ccccc4)nc(Nc4ccccc4)n3)c2)cc(OC)c1OC
inactive: HCT-15 colon 49.6% | HT29 colon 48.8% | SNB-75 CNS 52.8% | SNB-19 CNS 93.9% | U251 CNS 29.8% | PC-3 prostate 24.7% | SK-MEL-5 melanoma 51% | UACC-62 melanoma 64% | SK-MEL-28 melanoma 68.9%

COc1ccc2cc(-c3ccc(NC(C)=O)c(=O)o3)ccc2c1
inactive: HCT-15 colon 100% | HT29 colon 87.9% | SNB-75 CNS 97.4% | SNB-19 CNS 94.1% | U251 CNS 96% | PC-3 prostate 89.1% | SK-MEL-5 melanoma 102% | UACC-62 melanoma 94.8% | SK-MEL-28 melanoma 104%

CN1CCN(Cc2ccc(NC(=O)c3cncc(C#Cc4cnc(N)c5ccccc45)c3)cc2C(F)(F)F)CC1
active: HCT-15 colon -82.8% | HT29 colon -14.5% | SNB-75 CNS -73% | SNB-19 CNS -78.5% | U251 CNS -98.5% | PC-3 prostate -53.1% | SK-MEL-5 melanoma -98.1% | UACC-62 melanoma -91.4% | SK-MEL-28 melanoma -92.9%

O=C1NCCC12CCN(c1c(Cl)cncc1-c1ccc(O)cc1)CC2
inactive: HCT-15 colon 105% | HT29 colon 94.2% | SNB-75 CNS 112% | SNB-19 CNS 98.9% | U251 CNS 94.9% | PC-3 prostate 98.8% | SK-MEL-5 melanoma 94.4% | UACC-62 melanoma 90.2% | SK-MEL-28 melanoma 103%

O=C(/C=C/c1cn(-c2ccccc2)nc1-c1ccc([N+](=O)[O-])cc1)c1ccc(Cl)cc1
active: SNB-75 CNS -5.08% | U251 CNS 9.68%
inactive: HCT-15 colon 46.8% | HT29 colon 52.5% | SNB-19 CNS 52.8% | PC-3 prostate 58.8% | SK-MEL-5 melanoma 71.5% | UACC-62 melanoma 58.9% | LOX IMVI melanoma 37.8% | SK-MEL-28 melanoma 56.7%

COc1ccc(-c2cc(-c3ccc(Cl)cc3)c(C#N)c(=O)n2CCCCC(=O)Nc2ccccc2N)cc1
active: SK-MEL-5 melanoma -39.1% | LOX IMVI melanoma -60.9%
inactive: HCT-15 colon 19.3% | HT29 colon 21.1% | SNB-75 CNS 22.5% | SNB-19 CNS 69.9% | U251 CNS 55.1% | PC-3 prostate 50.1% | UACC-62 melanoma 23.7% | SK-MEL-28 melanoma 65.4%

O=C1C(Cl)=C(Oc2ccccc2)C(=O)c2ccccc21
inactive: HCT-15 colon 70.5% | HT29 colon 94.1% | SNB-75 CNS 73.1% | SNB-19 CNS 58.4% | U251 CNS 42.1% | PC-3 prostate 47.8% | SK-MEL-5 melanoma 74.8% | UACC-62 melanoma 53% | SK-MEL-28 melanoma 120%

C=CCn1c(SCC(=O)Nc2ccc(C(=O)/C=C/c3ccc(Cl)cc3)cc2)nnc1-c1cc(-c2ccc(S(N)(=O)=O)cc2)nc2ccccc12
inactive: HCT-15 colon 96.5% | HT29 colon 97.4% | SNB-75 CNS 56% | SNB-19 CNS 81.4% | U251 CNS 71.2% | PC-3 prostate 71.8% | SK-MEL-5 melanoma 76.8% | UACC-62 melanoma 71.9% | SK-MEL-28 melanoma 92.1%

CN1CCN(c2ccc(NC(=O)c3cncnc3Nc3ccc(OCc4ccccn4)c(Cl)c3)cc2)CC1
active: HCT-15 colon -44.4% | HT29 colon -14.8% | U251 CNS 2.96% | UACC-62 melanoma -69.9% | SK-MEL-28 melanoma -86%
inactive: SNB-75 CNS 59.8% | SNB-19 CNS 69.6% | PC-3 prostate 61% | SK-MEL-5 melanoma 47.2%

Cc1ccc(CNc2ccc(Cl)cc2NCc2ccc(C)c(O)c2)cc1O
active: HCT-15 colon 7.28% | PC-3 prostate 7.21%
inactive: HT29 colon 49.1% | SNB-75 CNS 41.1% | SNB-19 CNS 29.5% | U251 CNS 21.9% | SK-MEL-5 melanoma 32.7% | UACC-62 melanoma 38.6% | SK-MEL-28 melanoma 31.9%

COc1ccc2nc3ccc(OC)cc3c(SCCCN)c2c1
inactive: HCT-15 colon 47.3% | HT29 colon 37.4% | SNB-75 CNS 89.3% | SNB-19 CNS 94.8% | U251 CNS 82.7% | PC-3 prostate 65.6% | SK-MEL-5 melanoma 108% | UACC-62 melanoma 113% | LOX IMVI melanoma 63.1% | SK-MEL-28 melanoma 121%

Oc1c(Cl)cc(Cl)cc1/C=N/Nc1nnc(N/N=C/c2cc(Cl)cc(Cl)c2O)c2ccccc12
inactive: HCT-15 colon 20.6% | HT29 colon 23.7% | SNB-75 CNS 13% | SNB-19 CNS 12.8% | U251 CNS 21% | PC-3 prostate 16.3% | UACC-62 melanoma 13.2% | SK-MEL-28 melanoma 22.9%
active: LOX IMVI melanoma -52.3%
